This note sets out measurements from PubChem BioAssay (NCI).

This is part of a sample that, as a whole, favours compounds with a hit. Of some 83,000 tested, about 20% had one in any assay.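 Method: cells in 96-well plates; compound added at one concentration; 48 h incubation; percent growth measured; values under 10 scored active.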 A number with no mark means an inactive call. Activity calls are given as the source filed them.

The experiment has as its system SN12C renal. Kind of experiment: NCI-60 one-dose screen, 48 h (100 = growth as untreated, 0 = no growth, -100 = all killed). Conditions: 10 µM unless noted. The method, then: Growth inhibition of the SN12C human tumor cell line is measured as a screen for anti-cancer activity. Cells are grown in 96 well plates and exposed to the test compound for 48 hours. Compounds are tested at a single concentration, which is 10^-5 M for most compounds. The reported endpoint is percent growth (GI% or GIPRCNT), where numbers from 0 - 100% represent growth inhibition, and numbers from -100% - 0 represent cell death. For example, a value of 40 represents 60% growth inhibition. A value of 0 means no net growth occurred over the course of the experiment. A value of -40 indicates 40% of cells at the beginning of the experiment died by the end of the experiment. A value of -100 means all cells are dead at the end of the experiment.
NCI-60 Human Tumor Cell Lines Screen was performed using the standard one-dose NCI protocol, which is described in more detail at https://dtp.cancer.gov/discovery_development/nci-60/default.htm.
Compounds with GIPRCNT values below 10 were considered active. Activity score was based on GIPRCNT using the following formula: […]
Score is 0 for GIPRCNT values of 100 or above, 50 for GIPRCNT values of 0, and 100 for GIPRCNT values of -100.
Turning to `C[C@@H]1CC[C@@H]2[C@@H]1[C@H](OC(=O)c1ccc3ccccc3c1)[C@]1(C3CCCCC3)C[C@@H](OC(=O)CO)[C@@]2(C)O1`, the growth is 24%.
Turning to `COc1cc(C2CC(c3ccc(Nc4nc(Nc5ccc(F)cc5)nc(Nc5ccc(Cl)cc5)n4)cc3)=NN2C(C)=O)cc(OC)c1OC` (stereo not given), the growth was 80.8%.
Regarding `O=C(Nc1ccccc1Cl)OCCN1CCOCC1`, the growth is 98%.
With `CN(C)c1ccc(/C=C/c2c(F)cccc2F)cc1`, the growth is 98.2%.
For `C=C1C(=O)O[C@H]2[C@H]1CC/C(Cn1cc(CNCCc3c[nH]c4ccccc34)nn1)=C\CC[C@@]1(C)O[C@@H]21`, the growth is 95%.
`O=[N+]([O-])c1ccc(-c2cc3c(Nc4ccc(Sc5nc6ccccc6s5)c(Cl)c4)ncnc3s2)cc1`: the growth is 28.6%.
As to `NC(=S)c1csc(CCNC(=O)c2ccccc2)n1`, the growth was 91.8%.
For the compound `COc1cc2c(cc1OC)-c1ccc3cc4c(cc3c1N(CCCN(C)C)C2)OCO4`, the growth is 27.4%.
To `Cc1ccc(/C=C(\C#N)n2nnc3cc(Cl)c(Cl)cc32)cc1` belongs 19.5%; to `CN(C)c1ccc(/C=N/NC(=O)COc2cc(=O)n(C)c3ccccc23)cc1`, 99.5%; to `COc1ccc(/C(C)=C(\c2ccc(Cl)cc2)c2ccc(OCCN(C)C)cc2)cc1F`, 70.6%.
With `COc1cc(/C=C/C(=O)c2cccc(-n3cc(-c4ccccc4)[nH]c3=O)c2)cc(OC)c1OC`, the growth was 10.4%.
In the case of `O=C(NCc1cccnc1)c1cc(-c2csc3c(=O)cc(N4CCOCC4)oc23)cc2c1OCCO2`, the growth was 41.7%.
To `CN(C)CCCCNc1ccc(NCCCCN(C)C)c2c1C(=O)c1c(O)ccc(O)c1C2=O` belongs 64.2%; to `O=c1ccn(C2OC(F)(CO)C(O)C2F)c(=O)[nH]1` (stereo not given), 102%; to `CS(=O)(=O)c1ccc(N/N=C/c2c(-c3ccc(S(C)(=O)=O)cc3)[nH]c3ccc(F)cc23)cc1`, 36.2%.
On to `NC(=S)N/N=C/C(=O)O`, for which the growth was 90.4%.
In the case of `Cn1nnnc1-c1ccc(N)cc1`, the growth was 110%.
On to `Cc1cnc(Nc2ccc(N3CCN(C)CC3)cc2)nc1Nc1ccc(Cl)c(NS(=O)(=O)C(C)(C)C)c1`, for which the growth was 34%.
For `CCO/C=N/C1=C(C#N)C(c2ccc(OC)cc2)c2c(c3ccccc3n(C)c2=O)O1` (stereo not given), the growth was 98.9%.
For the compound `O=C(CC12CC3CC(CC(C3)C1)C2)NCCOCCOCCNC(=O)c1cc2c(o1)C(=O)c1ccccc1C2=O`, the growth was -96.3% (active).
In the case of `O=C(Nc1ccc(N2CCCCC2)c(Cl)c1)c1ccc(Br)o1`, the growth was 80.6%.
As for `Clc1ccc2c(NCCCN3CCN(c4nc(-n5ccnc5)nc5ccccc45)CC3)ccnc2c1`, the growth was 84.1%.
Regarding `O=C(C[C@@]1(O)C(=O)Nc2c(Cl)ccc(Cl)c21)c1ccc(C2CC2)cc1`, the growth was 32.2%.
For the compound `C=C1c2c(C)nn(-c3ccc(S(N)(=O)=O)cc3)c2N(C)C23CC1C1(C)c4c(C)nn(-c5ccc(S(N)(=O)=O)cc5)c4N(C)C(C)(CC12)C3` (stereo not given), the growth is 32.4%.
As for `CN1CCC(=C2c3ccccc3C=Cc3ccccc32)CC1`, the growth was 79.1%.
As for `Cc1nc(-c2ccccc2)cc2c(O)c(C(=O)N/N=C/c3ccc(N(C)C)cc3)[nH]c(=O)c12`, the growth is 82%.
`O=c1[nH]c(=O)n(C2CC(O)C(CO)O2)cc1CO` (stereo not given): the growth was 76.2%.
Turning to `CCC(C)NCc1ccccc1` (stereo not given), the growth is 100%.
With `CCc1c(C(=O)N[C@@H]2c3cc(Cl)ccc3CC[C@@H]2O)[nH]c(C)c1C(C)=O`, the growth was 94.7%.
To `Clc1ccc2[nH]c3c(NCCCN4CCOCC4)ncnc3c2c1` belongs 82.5%; to `CCOC(=O)c1nnn(C(Cc2ccccc2Cl)C(=O)OCC)c1C` (stereo not given), 104%.
On to `CCOC(=O)C(O)C(O)(c1ccccc1)c1ccccc1` (stereo not given), for which the growth is 99%.
`CCOC(=O)Cc1csc2nc(-c3ccccc3)nn12`: the growth is 106%.
Turning to `N[C@H]1CCC[C@@H]1NCCCCN1C(=O)c2cccc3cccc(c23)C1=O`, the growth is 63.9%.
To `[2H]c1nc(Nc2ncc(F)c(-c3cc(F)c4nc(C)n(C(C)C)c4c3)n2)c([2H])c([2H])c1CN1CCN(C([2H])([2H])C([2H])([2H])[2H])CC1` belongs 54.3%; to `CCCCCCNC(=O)c1cc(NCc2cc(O)ccc2O)ccc1O`, 56.3%; to `C=C(C)C1CCC(=C)C2CCC3(C)OC12/C=C(/COC(C)=O)CCC3O` (stereo not given), 106%.
For the compound `CC(C)CCC[C@@H](C)[C@H]1CCC2C3=CCn4c(=O)ccc(=O)n4C3CC[C@@]21C` (stereo not given in full), the growth was -97.7% (active).
To `Nc1c(-c2nc3ccc(Br)cc3c(=O)[nH]2)nnn1-c1ccccc1` belongs 95.5%.
